From PubChem BioAssay (Tox21) come the findings set out here.

Assay [1] can be described thus: qHTS RealTime-Glo MT Cell Viability Assay in HEK293 cells - 0 hour (AID 1224880). Note: top concentration of the series differs between compounds; nearly all actives have a fitted effect of over 45% in size. The essentials:
(§1)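 Kinetic, non-lysing viability readout. Seed HEK293 (600/well) with reagent, incubate 5 h at 37 C/5% CO2, pin 23 nL compound in DMSO, incubate at 37 C, read luminescence at 0, 8, 16, 24, 32, 40 h.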
A general note: In qHTS, concentration-response curves come from the screen itself.

The nature of assay [2]: A CellTox Green Cytotoxicity Assay to monitor cytotoxicity in HEK293 cells - 32 hour (AID 1224881). Note: nearly all actives have a fitted effect of over 40% in size. A digest of the protocol:
(§2)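 Real-time, in one plate: 600 HEK293 cells/well with dead-cell DNA dye, pinned compound after 5 h, 37 C incubation over 40 h; viable cells give no appreciable fluorescence.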

A short description of assay [3]: A CellTox Green Cytotoxicity Assay to monitor cytotoxicity in HepG2 cells - 0 hour (AID 1224882). Note: nearly all actives have a fitted effect of over 35% in size. The essentials:
(§3)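 Cytotoxicity was tracked as dead-cell DNA fluorescence in HepG2 cells treated with test compounds at 37 C; each time-point value comes from one kinetic series spanning 0, 8, 16, 24, 32 and 40 h.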

The nature of assay [4]: A CellTox Green Cytotoxicity Assay to monitor cytotoxicity in HepG2 cells - 32 hour (AID 1224883). Note: nearly all actives have a fitted effect of over 50% in size. The essentials:
as §3

Assay [5] is described as follows: A CellTox Green Cytotoxicity Assay to monitor cytotoxicity in HEK293 cells - 8 hour (AID 1224884). Note: nearly all actives have a fitted effect of over 35% in size. The essentials: as §2
Assay [6] in a line: qHTS RealTime-Glo MT Cell Viability Assay in HepG2 cells - 16 hour (AID 1224885). Note: nearly all actives have a fitted effect of over 50% in size. A digest of the protocol:
(§4)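 HepG2 cells (600/well) were dispensed with RealTime-Glo reagents, incubated 5 h at 37 °C, then treated with compounds in DMSO for up to 40 h. Nonlytic NanoLuc luminescence reflecting viable cells was read at each stated time point.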

Assay [7] in a line: qHTS RealTime-Glo MT Cell Viability Assay in HEK293 cells - 24 hour (AID 1224886). Note: top concentration of the series differs between compounds; nearly all actives have a fitted effect of over 50% in size. A digest of the protocol:
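HEK293 cells seeded with NanoLuc/prosubstrate reagent, rested 5 h at 37 C, then dosed and kept at 37 C up to 40 h. Nonlytic real-time luminescence from viable cells read at 0, 8, 16, 24, 32 and 40 h.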

Assay [8] can be described thus: qHTS RealTime-Glo MT Cell Viability Assay in HEK293 cells - 8 hour (AID 1224887). Note: top concentration of the series differs between compounds; nearly all actives have a fitted effect of over 50% in size. The essentials: as §1
Assay [9] is described as follows: A CellTox Green Cytotoxicity Assay to monitor cytotoxicity in HEK293 cells - 16 hour (AID 1224888). Note: nearly all actives have a fitted effect of over 35% in size. The essentials: as §2
The nature of assay [10]: qHTS RealTime-Glo MT Cell Viability Assay in HepG2 cells - 0 hour (AID 1224889). Note: nearly all actives have a fitted effect of over 50% in size. A digest of the protocol:
as §4

A short description of assay [11]: A CellTox Green Cytotoxicity Assay to monitor cytotoxicity in HepG2 cells - 8 hour (AID 1224890). Note: nearly all actives have a fitted effect of over 45% in size. A digest of the protocol:
as §3

A short description of assay [12]: qHTS assay to identify small molecule antagonists of the estrogen receptor alpha (ER-alpha) signaling pathway using the BG1 cell line in the presence of 0.1 nM 17-beta-estradiol - cell viability counter screen (AID 1259241). Note: nearly all actives have a fitted effect of over 40% in size. The essentials: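 VM7Luc4E2 cells (endogenous full-length ER-alpha, 4xERE-luciferase), cultured 5 days in charcoal-stripped serum, exposed to compounds with 0.1 nM 17beta-estradiol (final) for 22 hr at 37C. Viability read in same wells as live-cell protease fluorescence after 30 min.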

Assay [13] in a line: qHTS assay to identify small molecule antagonists of the androgen receptor (AR) signaling pathway using the MDA cell line in the presence of 0.5 nM R1881 - cell viability counter screen (AID 1259242). Note: nearly all actives have a fitted effect of over 45% in size. A digest of the protocol:
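Cells seeded at 3,000/well and allowed 5 hr at 37C, 0% CO2 before compound transfer and R1881 (0.5 nM final) addition; 16 hr later, live-cell protease fluorescence indicated cytotoxicity.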

For assay [14], the target named is Estrogen receptor (Homo sapiens) (UniProt P03372). As to the kind of experiment: qHTS assay to identify small molecule antagonists of the estrogen receptor alpha (ER-alpha) signaling pathway using the BG1 cell line in the presence of 0.1 nM 17-beta-estradiol (AID 1259244). Note: nearly all actives have a fitted effect of over 50% in size. Note: potency is the fitted concentration of half-maximal effect. A digest of the protocol: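 Luciferase signal from VM7Luc4E2 ERE-reporter cells, co-dosed with test compound and 0.1 nM final 17beta-estradiol for 22 h, read with ONE-Glo.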
Chain of Estrogen receptor (Homo sapiens) (P03372 whole entry, looked up): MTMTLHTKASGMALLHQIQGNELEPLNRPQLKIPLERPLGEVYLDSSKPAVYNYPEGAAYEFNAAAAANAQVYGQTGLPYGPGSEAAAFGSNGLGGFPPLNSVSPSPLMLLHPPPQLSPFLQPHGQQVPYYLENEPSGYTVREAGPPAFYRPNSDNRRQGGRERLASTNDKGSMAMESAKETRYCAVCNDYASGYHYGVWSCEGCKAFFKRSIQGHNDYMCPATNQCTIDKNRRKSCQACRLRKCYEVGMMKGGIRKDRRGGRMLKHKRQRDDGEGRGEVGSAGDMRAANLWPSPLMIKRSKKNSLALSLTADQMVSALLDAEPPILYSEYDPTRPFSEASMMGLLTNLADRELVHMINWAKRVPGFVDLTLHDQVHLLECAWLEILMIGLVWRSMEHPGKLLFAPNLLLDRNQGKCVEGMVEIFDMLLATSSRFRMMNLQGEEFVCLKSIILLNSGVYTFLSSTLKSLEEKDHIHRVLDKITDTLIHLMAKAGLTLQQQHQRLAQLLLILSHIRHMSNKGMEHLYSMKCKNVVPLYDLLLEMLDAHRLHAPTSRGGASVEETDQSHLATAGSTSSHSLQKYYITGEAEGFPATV

Assay [15] is described as follows: qHTS assay to identify small molecule HDAC inhibitors (AID 1259364).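 Note: wild-type HCT-116 cells with endogenous class I/II HDAC activity; top concentration of the series differs between compounds; nearly all actives have a fitted effect of over 45% in size.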 A digest of the protocol: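 HCT-116 wt cells, 1,500/well, overnight attach. Compounds (DMSO) 2 h, 37 °C. HDAC-Glo I/II, 30 min RT. Luminescence.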
Assay [16] is described as follows: qHTS assay to identify small molecule HDAC inhibitors - cell viability counter screen (AID 1259365). A digest of the protocol: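 Wild-type HCT-116 cells, 1,500/well, cultured overnight, then compound-treated 2 h at 37 C. Viability measured as ATP luminescence with CellTiter-Glo after 30 min at room temperature.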
Assay [17] is described as follows: qHTS assay to identify small molecule agonists of the sonic hedgehog signaling (Shh) pathway - cell viability counter screen (AID 1259366). Note: nearly all actives have a fitted effect of over 50% in size. A digest of the protocol: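 NIH/3T3-derived Gli1-Luc reporter cells, 2,000 per well, received compound after 4 h and were treated about 23 h at 37C. Viability measured in the same wells by CellTiter-Fluor fluorescence after 1 h.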

A short description of assay [18]: qHTS assay to identify small molecule antagonists of the sonic hedgehog signaling (Shh) pathway - cell viability counter screen (AID 1259367). Note: nearly all actives have a fitted effect of over 55% in size. A digest of the protocol: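 Conditioned medium drove Shh signaling in 3T3 Gli1-Luc cells exposed to compounds at 37C and 5% CO2. Viability was determined from CellTiter-Fluor fluorescence, with reagent incubated 1 hr after 23 hr of treatment.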

Assay [19] has as its target Androgen receptor (Homo sapiens) (UniProt P10275). Nature of the assay: qHTS assay to identify small molecule antagonists of the androgen receptor (AR) signaling pathway using the MDA cell line in the presence of 0.5 nM R1881 (AID 1259243). Note: nearly all actives have a fitted effect of over 50% in size. A digest of the protocol: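 Luminescence from an AR/GR-responsive MMTV-luciferase construct in MDA-kb2 breast carcinoma cells, read 30 min after ONE-Glo, following 16 hr co-treatment with compounds and 0.5 nM R1881.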

Assay [20] in a line: qHTS assay to identify small molecule phospholipidosis (PLD) inducers (AID 1259344; active = well fitted curve in the direction sought with a large enough effect; an effect the other way counts as inactive or inconclusive). A digest of the protocol:
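After 4 h attachment on collagen I, HepG2 cells were dosed with compound alongside LipidTOX Red, kept 24 h at 37 C, fixed, and imaged for lamellar phospholipid pits.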

Records with an inconclusive call do not appear. A structure can be active in one record and inactive in another. The source made the active and inactive calls. Unless noted, calls come from the whole dose curve; as a rule, active = well fitted curve in the direction sought with a large enough effect in the repeat runs; inconclusive = weak or mixed curves; inactive = no such curve, though single readings can be large; an effect the other way counts as inactive or inconclusive.

Chain of Androgen receptor (Homo sapiens) (P10275 whole entry, looked up): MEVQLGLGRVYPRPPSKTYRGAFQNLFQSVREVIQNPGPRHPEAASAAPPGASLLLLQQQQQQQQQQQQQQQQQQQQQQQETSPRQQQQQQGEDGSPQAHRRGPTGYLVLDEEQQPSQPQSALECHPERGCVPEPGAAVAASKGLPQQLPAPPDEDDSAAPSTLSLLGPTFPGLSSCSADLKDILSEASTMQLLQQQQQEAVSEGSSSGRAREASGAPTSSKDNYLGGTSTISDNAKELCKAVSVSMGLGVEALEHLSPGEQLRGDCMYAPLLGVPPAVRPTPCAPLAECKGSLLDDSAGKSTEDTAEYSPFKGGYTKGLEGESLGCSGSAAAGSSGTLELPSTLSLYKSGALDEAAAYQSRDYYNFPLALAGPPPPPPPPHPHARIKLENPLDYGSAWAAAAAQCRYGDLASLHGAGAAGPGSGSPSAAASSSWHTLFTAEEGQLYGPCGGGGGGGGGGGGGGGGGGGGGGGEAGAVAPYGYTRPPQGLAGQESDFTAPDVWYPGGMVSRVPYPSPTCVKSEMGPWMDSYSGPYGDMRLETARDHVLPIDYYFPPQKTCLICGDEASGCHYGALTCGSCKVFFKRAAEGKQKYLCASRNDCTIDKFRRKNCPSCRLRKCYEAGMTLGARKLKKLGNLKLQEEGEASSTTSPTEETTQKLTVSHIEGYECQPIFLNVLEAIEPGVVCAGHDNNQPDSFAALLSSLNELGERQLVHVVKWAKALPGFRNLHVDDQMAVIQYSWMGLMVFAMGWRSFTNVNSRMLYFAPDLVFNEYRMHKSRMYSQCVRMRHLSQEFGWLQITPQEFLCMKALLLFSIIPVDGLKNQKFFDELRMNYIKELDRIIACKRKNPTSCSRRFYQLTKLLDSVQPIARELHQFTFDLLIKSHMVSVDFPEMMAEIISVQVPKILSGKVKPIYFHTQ

`CC(C)Cc1ccccc1`: the Potency result in assay [1], in [2], in assay [3], in [4], in assay [5] and in assay [6] was “inactive” throughout. Moreover, the Potency result in assay [7], in [8], in assay [9], in assay [10], in assay [11] and in [12] was “inactive” in each case. For the same molecule, the Potency result in assay [13], in [14], in [15], in [17] and in [18] was “inactive” each time. In assay [16], the result was inactive.

For `C=C(C)C(=O)OCCC[Si](OC)(OC)OC`, the Potency result in assay [1], in assay [2], in [3], in assay [4], in assay [5] and in assay [6] was “inactive” throughout. Also, the Potency result in assay [7], in assay [8], in assay [9], in assay [10], in [11] and in assay [12] was “inactive” in each case. The Potency entry in [13], in assay [14], in assay [15], in assay [17] and in assay [18] was “inactive” in each case. In addition, the result in [16] was inactive.

Consider `CCc1ccc(O)cc1`, for which the Potency entry in assay [1], in [2], in [3], in assay [4], in assay [5] and in assay [6] was “inactive” in each case. The Potency entry in assay [7], in assay [8], in assay [9], in assay [10], in assay [11] and in [12] was “inactive” in each case. Moreover, the Potency result in [13], in assay [15], in assay [17] and in assay [18] was “inactive” in each case. In addition, the outcome in assay [19] and in assay [16] was inactive.

For the molecule `O=C1O[C@H](CO)[C@@H](O)[C@H](O)[C@H]1O`, the Potency result in assay [1], in assay [2], in assay [3], in assay [4], in assay [5] and in assay [6] was “inactive” in each case. In addition, the Potency entry in assay [7], in [8], in [9], in assay [10], in assay [11] and in [12] was “inactive” each time. Moreover, the Potency entry in assay [13], in assay [14], in assay [15], in assay [17] and in assay [18] was “inactive” in each case. Moreover, the molecule was classed as inactive in assay [20] and in assay [16].

As to `OC[C@@H](O)[C@H](O)[C@H](O)[C@@H](O)CO`, the Potency result in assay [1], in assay [2], in [3], in assay [4], in assay [5] and in [6] was “inactive” each time. The Potency entry in [7], in assay [8], in assay [9], in assay [10], in [11] and in [12] was “inactive” each time. For the same molecule, the Potency entry in [13], in [14], in [15], in assay [17] and in [18] was “inactive” throughout. For the same molecule, the outcome in assay [20] and in assay [16] was inactive.

For the molecule `CCOC(=O)/C=C\C(=O)OCC`, the Potency result in assay [1], in assay [2], in [3], in assay [4], in assay [5] and in assay [6] was “inactive” each time. Besides, the Potency entry in assay [7], in [8], in assay [9], in assay [10], in assay [11] and in [12] was “inactive” throughout. Besides, the Potency entry in assay [13], in assay [14], in assay [15], in assay [17] and in [18] was “inactive” in each case. The outcome in assay [16] was inactive.

For the molecule `CCc1ccccc1O`, the Potency entry in assay [1], in assay [2], in assay [3], in assay [4], in assay [5] and in [6] was “inactive” each time. For the same molecule, the Potency result in [7], in [8], in assay [9], in assay [10], in assay [11] and in [12] was “inactive” in each case. In addition, the Potency entry in [13], in assay [15], in [17] and in assay [18] was “inactive” in each case. For the same molecule, in assay [14], the Potency is 19.2 µM (active) and inactive. For the same molecule, the molecule was classed as inactive in [16].
